Source: PubChem BioAssay (NCATS)
Results filed as inconclusive are left out. The list shows a part of the results. Active and inactive are the calls of the source. Unless noted, the call rests on the fitted dose curve; in most records, active means well fitted curve in the direction sought with a large enough effect; inconclusive means small, poorly fitted or top-dose-only effect, or another doubt; inactive means no such curve, though single readings can be large; an effect the other way counts as inactive or inconclusive.

Tests used:
[1] = molecular target: Vitamin D3 receptor (Homo sapiens) (UniProt P11473); experiment: qHTS for Inhibitors of the vitamin D receptor (VDR): Hit Validation using a Fluorescein Assay (AID 602200); details: VDR-coactivator binding, fluorescein fluorescence polarization; further: potency means the concentration at half of the fitted maximal effect
Vitamin D3 receptor (Homo sapiens), sequence (P11473 whole entry, looked up, the tested form may be a part): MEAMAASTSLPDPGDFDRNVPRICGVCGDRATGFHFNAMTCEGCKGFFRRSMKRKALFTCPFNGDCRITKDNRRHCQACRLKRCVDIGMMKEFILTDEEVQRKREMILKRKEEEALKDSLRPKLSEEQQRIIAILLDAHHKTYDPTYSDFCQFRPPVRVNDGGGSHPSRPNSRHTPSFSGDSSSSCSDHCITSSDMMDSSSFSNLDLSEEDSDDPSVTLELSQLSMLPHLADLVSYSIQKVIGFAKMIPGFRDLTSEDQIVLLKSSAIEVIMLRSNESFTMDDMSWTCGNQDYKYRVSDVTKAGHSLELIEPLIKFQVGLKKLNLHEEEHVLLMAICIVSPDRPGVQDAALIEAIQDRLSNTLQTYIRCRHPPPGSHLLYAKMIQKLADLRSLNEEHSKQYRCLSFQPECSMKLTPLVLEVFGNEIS
Outline: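 Fluorescence polarization: 1.5 uM VDR-LBD, 5 uM LG19078 and 5 nM fluorescein-labeled SRC2-3 peptide (final) with compounds, 2 h at room temperature. Read at Ex 495/Em 520 nm; peptide-only wells served as control.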

[2] = molecular target: Flap endonuclease 1 (Homo sapiens) (UniProt P39748); experiment: qHTS Assay for the Inhibitors of FEN1: Confirmatory Assay for Cherry-picked Compounds (AID 720498); details: FEN1 flap cleavage, TAMRA/BHQ2 fluorogenic DNA substrate; further: potency means the concentration at half of the fitted maximal effect; nearly all actives have a fitted effect of over 60% in size
Outline: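 FEN1 at 10 nM was preincubated with compound for 15 min at room temperature, then 50 nM (final) double-flap DNA substrate was added. TAMRA fluorescence released from the BHQ-2-quenched flap was read at 0 and 15 min (ex 525/em 598 nm).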

[3] = molecular target: DNA polymerase eta (Homo sapiens) (UniProt Q9Y253); experiment: qHTS for Inhibitors of Polymerase Eta: Confirmatory Assay for Cherry-picked Compounds (AID 720502); details: Pol eta primer extension, TAMRA/BHQ fluorescence, 10 min; further: potency means the concentration at half of the fitted maximal effect
DNA polymerase eta (Homo sapiens), sequence (Q9Y253 whole entry, looked up): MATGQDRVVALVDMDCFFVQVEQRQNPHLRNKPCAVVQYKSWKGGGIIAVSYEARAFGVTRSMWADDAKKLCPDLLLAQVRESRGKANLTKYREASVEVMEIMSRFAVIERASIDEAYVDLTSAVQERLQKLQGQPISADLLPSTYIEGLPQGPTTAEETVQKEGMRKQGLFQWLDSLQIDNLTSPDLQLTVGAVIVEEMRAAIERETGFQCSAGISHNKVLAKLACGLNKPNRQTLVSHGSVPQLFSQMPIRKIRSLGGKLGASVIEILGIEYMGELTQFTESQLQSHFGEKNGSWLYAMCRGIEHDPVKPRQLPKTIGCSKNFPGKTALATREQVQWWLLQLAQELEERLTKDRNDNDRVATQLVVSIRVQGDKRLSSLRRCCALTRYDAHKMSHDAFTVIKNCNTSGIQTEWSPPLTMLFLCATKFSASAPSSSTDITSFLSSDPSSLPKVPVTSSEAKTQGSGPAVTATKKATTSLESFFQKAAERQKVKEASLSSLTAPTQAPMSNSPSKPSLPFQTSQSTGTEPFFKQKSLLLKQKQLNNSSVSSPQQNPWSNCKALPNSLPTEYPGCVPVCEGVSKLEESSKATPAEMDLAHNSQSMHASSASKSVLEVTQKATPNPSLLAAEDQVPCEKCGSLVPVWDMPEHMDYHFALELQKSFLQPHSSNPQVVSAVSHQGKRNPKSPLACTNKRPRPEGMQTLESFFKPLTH
Outline: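 Compounds are preincubated 15 min at room temperature with 10 nM human Pol eta, with buffer-only wells serving as negative control. Adding 50 nM final substrate starts the reaction, and TAMRA fluorescence is read over 10 min.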

[4] = qHTS for Inhibitors of the vitamin D receptor (VDR): Hit Validation using a Cytotoxicity Assay (AID 602204); further: nearly all actives have a fitted effect of over 75% in size
Outline: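 20,000 cells/well, 4 h settle; add cpds, 18 h; ATP luminescence reagent, 30 min, read. Pos ctrl cycloheximide (high conc), neg ctrl DMSO.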

[5] = molecular target: Bifunctional 3'-5' exonuclease/ATP-dependent helicase WRN (Homo sapiens) (UniProt Q14191); experiment: qHTS for Inhibitors of WRN Helicase: Confirmatory Assay for Cherry-picked Compounds. (AID 720497); further: series mostly up to about 57 µM; nearly all actives have a fitted effect of over 65% in size
Outline: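 Confirmatory retest of cherry-picked hits in 1536-well format. Enzyme (20 nM final) sat with compound for 15 min at room temperature before forked duplex substrate (100 nM) and ATP (2 mM) were added, and unwinding was followed kinetically by red fluorescence.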

[6] = qHTS for Inhibitors of WRN Helicase: Thiazole Orange DNA Binding Counterscreen (AID 720499);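 further: drop in dye fluorescence marks compound binding to DNA; nearly all actives have a fitted effect of over 60% in size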
Outline: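 Fluorescence at 530 nm (excitation 480 nm) is measured after compounds incubate 15 min at room temperature with unlabeled DNA (50 nM) bound to thiazole orange (100 nM). Decreased signal indicates nonspecific DNA binding.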

[7] = molecular target: RecQ-like DNA helicase BLM (Homo sapiens) (UniProt P54132); experiment: qHTS for Inhibitors of WRN Helicase: BLM Helicase Counterscreen for WRN Inhibitors (AID 720503); further: nearly all actives have a fitted effect of over 60% in size
Outline: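 Steps: compounds added to 1 nM BLM in pH 8.0 Tris buffer with 2 mM MgCl2; 15 min room-temperature incubation; substrates added (100 nM DNA, 2 mM ATP final); discontinuous kinetic fluorescence measurement, reads spaced 15 min.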

[8] = molecular target: Cytochrome P450 3A4 (Homo sapiens) (UniProt P08684); experiment: qHTS Assay for Activators of Cytochrome P450 3A4 (AID 885); further: nearly all actives have a fitted effect of over 65% in size
Cytochrome P450 3A4 (Homo sapiens), sequence (P08684 whole entry, looked up): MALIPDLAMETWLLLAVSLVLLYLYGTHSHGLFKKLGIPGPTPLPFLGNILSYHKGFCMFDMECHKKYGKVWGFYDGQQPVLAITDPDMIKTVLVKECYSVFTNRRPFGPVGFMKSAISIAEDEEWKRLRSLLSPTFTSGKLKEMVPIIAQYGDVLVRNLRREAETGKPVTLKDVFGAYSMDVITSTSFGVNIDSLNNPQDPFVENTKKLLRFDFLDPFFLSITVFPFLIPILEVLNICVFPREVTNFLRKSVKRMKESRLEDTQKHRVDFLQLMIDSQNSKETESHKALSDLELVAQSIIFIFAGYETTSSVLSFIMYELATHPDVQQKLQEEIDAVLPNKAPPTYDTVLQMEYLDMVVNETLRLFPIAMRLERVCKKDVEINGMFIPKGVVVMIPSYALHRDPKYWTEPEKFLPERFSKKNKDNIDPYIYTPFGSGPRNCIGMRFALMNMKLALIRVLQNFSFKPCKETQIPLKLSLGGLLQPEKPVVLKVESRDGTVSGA
Outline: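 Quantitative HTS format: compounds preincubated with 20nM human CYP3A4 and Luciferin-PPXE substrate at KM, reaction started by NADPH regeneration, stopped after 60 min, luciferase luminescence read 20 min later.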

[9] = S16 Schwann cell viability assay (CellTiter-Glo assay) (AID 624031); further: potency means the concentration at half of the fitted maximal effect; nearly all actives have a fitted effect of over 70% in size
Outline: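 Untransfected S16 rat Schwann cells; compound 24 h, 37 °C/5% CO2; CellTiter-Glo ATP luminescence. % activity vs no-cell wells and DMSO controls (0%); concentration-effect curves classed by r2, response magnitude, activity.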

[10] = qHTS Assay for Identifying Gametocytocidal Compounds (AID 743244); further: potency means the concentration at half of the fitted maximal effect; details: P. falciparum 3D7 stage III-V gametocytes, alamarBlue, 72 h; max response: hits give low values
Outline: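 Fluorescence at Ex 525/Em 598 nm, recorded 24 h after alamarBlue addition, reports residual metabolic activity of 3D7 gametocytes (stages III–V) following 72 h compound exposure at 37 °C, 5% CO2.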

[11] = qHTS screen for small molecules that inhibit ELG1-dependent DNA repair: Hit Confirmation in Cell-Based Luciferin Assay (AID 624247); details: cell-free firefly luciferase luminescence counter-screen, ViewLux; further: potency means the concentration at half of the fitted maximal effect
Outline: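 Luciferin substrate reagent dispensed first, then compounds or DMSO vehicle pin-transferred, then luciferase enzyme added; luminescence read on a CCD-based plate reader.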

[12] = molecular target: ATPase family AAA domain-containing protein 5 (Homo sapiens) (UniProt Q96QE3); experiment: HTS assay for small molecules that inhibit ELG1-dependent DNA repair in human embryonic kidney (HEK293T) cells expressing luciferase-tagged ELG1: Hit Confirmation (AID 624248); details: HEK293T ELG1-luciferase levels, luminescence; cells co-treated with 5-fluorouridine; further: potency means the concentration at half of the fitted maximal effect; nearly all actives have a fitted effect of over 55% in size
ATPase family AAA domain-containing protein 5 (Homo sapiens), sequence (Q96QE3 whole entry, looked up, the tested form may be a part): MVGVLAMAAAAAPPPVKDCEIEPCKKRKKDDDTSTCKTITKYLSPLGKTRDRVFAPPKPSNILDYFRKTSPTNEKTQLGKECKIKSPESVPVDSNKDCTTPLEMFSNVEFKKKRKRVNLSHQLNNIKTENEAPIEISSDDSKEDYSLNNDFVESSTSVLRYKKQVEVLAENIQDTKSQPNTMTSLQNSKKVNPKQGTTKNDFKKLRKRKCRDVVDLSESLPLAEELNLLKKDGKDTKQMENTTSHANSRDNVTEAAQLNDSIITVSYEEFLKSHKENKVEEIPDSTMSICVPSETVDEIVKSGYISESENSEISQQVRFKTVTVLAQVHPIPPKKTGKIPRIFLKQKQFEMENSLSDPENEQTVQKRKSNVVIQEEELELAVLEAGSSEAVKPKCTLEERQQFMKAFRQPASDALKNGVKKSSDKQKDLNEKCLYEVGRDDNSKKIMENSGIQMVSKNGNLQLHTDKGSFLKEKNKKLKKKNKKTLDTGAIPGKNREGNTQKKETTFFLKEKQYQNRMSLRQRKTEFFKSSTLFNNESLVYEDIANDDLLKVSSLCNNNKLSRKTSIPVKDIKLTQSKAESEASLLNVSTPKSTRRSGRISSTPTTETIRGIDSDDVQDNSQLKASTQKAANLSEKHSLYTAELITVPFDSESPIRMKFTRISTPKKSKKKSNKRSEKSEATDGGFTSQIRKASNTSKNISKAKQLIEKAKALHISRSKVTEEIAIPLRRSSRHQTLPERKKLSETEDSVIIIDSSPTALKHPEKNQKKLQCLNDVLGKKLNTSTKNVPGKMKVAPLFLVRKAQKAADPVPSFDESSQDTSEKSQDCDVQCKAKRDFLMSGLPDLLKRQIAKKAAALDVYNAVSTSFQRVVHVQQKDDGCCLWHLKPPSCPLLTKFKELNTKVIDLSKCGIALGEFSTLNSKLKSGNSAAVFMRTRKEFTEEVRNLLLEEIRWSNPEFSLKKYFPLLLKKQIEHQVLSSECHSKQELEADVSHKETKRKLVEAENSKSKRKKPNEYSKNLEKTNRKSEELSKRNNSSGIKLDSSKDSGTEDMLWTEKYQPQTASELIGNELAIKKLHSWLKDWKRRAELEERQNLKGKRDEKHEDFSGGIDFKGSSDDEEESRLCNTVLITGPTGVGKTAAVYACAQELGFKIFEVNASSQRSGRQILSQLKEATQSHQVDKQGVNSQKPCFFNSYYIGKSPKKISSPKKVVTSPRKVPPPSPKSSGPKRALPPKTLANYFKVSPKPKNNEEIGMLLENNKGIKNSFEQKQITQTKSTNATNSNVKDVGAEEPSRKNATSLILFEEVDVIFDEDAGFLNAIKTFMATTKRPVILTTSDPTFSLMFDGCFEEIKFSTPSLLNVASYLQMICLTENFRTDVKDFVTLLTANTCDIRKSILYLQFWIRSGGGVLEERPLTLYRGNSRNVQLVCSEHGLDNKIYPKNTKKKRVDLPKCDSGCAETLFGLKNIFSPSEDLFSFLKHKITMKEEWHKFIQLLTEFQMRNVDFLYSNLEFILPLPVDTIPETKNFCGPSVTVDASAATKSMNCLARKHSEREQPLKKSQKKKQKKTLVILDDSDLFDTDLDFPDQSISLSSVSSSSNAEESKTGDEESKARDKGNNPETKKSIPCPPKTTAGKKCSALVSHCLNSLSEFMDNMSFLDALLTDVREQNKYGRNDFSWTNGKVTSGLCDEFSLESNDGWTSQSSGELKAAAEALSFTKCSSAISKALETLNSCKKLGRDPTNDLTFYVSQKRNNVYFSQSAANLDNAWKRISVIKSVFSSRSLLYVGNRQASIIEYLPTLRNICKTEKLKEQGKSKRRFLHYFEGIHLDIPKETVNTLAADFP
Outline: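 HEK293T cells expressing luciferase-tagged ELG1 treated with 5-fluorouridine plus compound for 16 h at 37 C; luciferase activity then measured with ONE-Glo after 30 min at room temperature.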

[13] = molecular target: ATPase family AAA domain-containing protein 5 (Homo sapiens) (UniProt Q96QE3); experiment: qHTS screen for small molecules that inhibit ELG1-dependent DNA repair in human embryonic kidney (HEK293T) cells expressing luciferase-tagged ELG1: Hit Confirmation using MMS Stimulated ELG1 (AID 624249); details: HEK293T luciferase-tagged ELG1 level; further: potency means the concentration at half of the fitted maximal effect; nearly all actives have a fitted effect of over 60% in size
Outline: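 HEK293T ELG1-luc, 2,000 cells/well; ~5 h post-seed: cpd + MMS (10 µM final); 16 h; luc read w/ Amplight.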

[14] = qHTS screen for small molecules that inhibit ELG1-dependent DNA repair: Hit Confirmation with MMS Viability (AID 624251); details: Cell viability with MMS
Outline: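 Viability read-out: CellTiter-Glo, 16 h after compound addition. Cell line ELG1-luc HEK293T; DNA-damaging co-treatment MMS, 10 µM final.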

[15] = molecular target: Luciferin 4-monooxygenase (Photinus pyralis) (UniProt P08659); experiment: qHTS screen for small molecules that inhibit ELG1-dependent DNA repair: Hit Confirmation in Biochemical Luciferin Assay (AID 624253); further: series mostly up to about 57 µM
Outline: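 Counter-screen against purified firefly luciferase: substrate reagent dispensed first, then compound or DMSO by pintool, then luciferase enzyme added. Luminescence read on a CCD-based imager.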

[16] = molecular target: Guanine nucleotide-binding protein G(i) subunit alpha-1 (Homo sapiens) (UniProt P63096); experiment: qHTS Assay for Inhibitors of RGS12 GoLoco Motif Activity (Green Fluorophore) (AID 879);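 further: negative values mean loss of peptide binding seen as reduced polarization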
Guanine nucleotide-binding protein G(i) subunit alpha-1 (Homo sapiens), sequence (P63096 whole entry, looked up): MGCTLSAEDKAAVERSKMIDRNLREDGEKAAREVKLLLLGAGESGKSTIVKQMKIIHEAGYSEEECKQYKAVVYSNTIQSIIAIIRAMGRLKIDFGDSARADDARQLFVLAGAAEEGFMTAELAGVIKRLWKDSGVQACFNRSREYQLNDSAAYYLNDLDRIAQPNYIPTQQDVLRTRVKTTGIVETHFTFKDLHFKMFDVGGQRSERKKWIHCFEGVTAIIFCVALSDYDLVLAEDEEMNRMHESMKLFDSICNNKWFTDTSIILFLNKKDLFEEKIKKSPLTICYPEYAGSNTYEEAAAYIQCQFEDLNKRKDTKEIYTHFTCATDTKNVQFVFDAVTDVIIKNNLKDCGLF
Outline: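 Fluorescence polarization assay: 50 nM Gαi1 with 10 nM FITC-labeled RGS12 GoLoco peptide in 10 mM Tris pH 7.5, 150 mM NaCl, 0.1 mM GDP, 0.05% NP40, 10 min at room temperature with compound.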

[17] = molecular target: Cytochrome P450 3A4 (Homo sapiens) (UniProt P08684); experiment: qHTS Assay for Inhibitors and Substrates of Cytochrome P450 3A4 (AID 884); further: potency means the concentration at half of the fitted maximal effect; nearly all actives have a fitted effect of over 50% in size
Outline: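 20 nM human CYP3A4 with 25 uM Luciferin-PPXE (at KM) in 200 mM KPO4, preincubated 10 min with compound; NADPH regeneration started a 60 min RT reaction. Luciferin detected by luminescence, normalized to 57 uM ketoconazole as full inhibition.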

[18] = molecular target: Alpha-galactosidase (Coffea arabica) (UniProt Q42656); experiment: Counterscreen for Glucocerebrosidase Inhibitors: qHTS Assay for Coffee Bean alpha-Galactosidase at pH 4.5 (AID 957); further: series mostly up to about 77 µM
Alpha-galactosidase (Coffea arabica), sequence (Q42656 whole entry, looked up): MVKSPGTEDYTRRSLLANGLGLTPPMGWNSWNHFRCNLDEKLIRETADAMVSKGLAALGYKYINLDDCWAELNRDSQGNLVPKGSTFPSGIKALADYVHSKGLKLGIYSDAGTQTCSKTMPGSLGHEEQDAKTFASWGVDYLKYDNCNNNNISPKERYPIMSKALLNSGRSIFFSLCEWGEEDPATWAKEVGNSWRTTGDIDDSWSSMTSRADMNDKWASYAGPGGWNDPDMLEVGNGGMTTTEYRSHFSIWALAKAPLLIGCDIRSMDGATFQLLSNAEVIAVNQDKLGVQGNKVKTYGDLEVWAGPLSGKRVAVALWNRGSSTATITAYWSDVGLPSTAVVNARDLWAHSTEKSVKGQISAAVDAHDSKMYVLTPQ
Outline: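 Green coffee bean enzyme (2 nM final) was incubated with compounds (0.7 nM to 77 uM) and 4-methylumbelliferyl alpha-D-galactopyranoside (80 uM final) in 50 mM citric acid, 0.005% Tween-20, pH 4.5, 20 min at room temperature; AC50 from Hill fits.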

[19] = molecular target: Alpha-galactosidase (Coffea arabica) (UniProt Q42656); experiment: Counterscreen for Glucocerebrosidase Inhibitors: qHTS Assay for Coffee Bean alpha-Galactosidase at pH 5.9 (AID 998)
Outline: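 Green coffee bean enzyme (2 nM) with 4-methylumbelliferyl alpha-D-galactopyranoside (80 uM) in 50 mM citric acid, 0.005% Tween-20, pH 5.9, 20 min at room temperature; compounds 0.7 nM–77 uM. Stopped at pH 10, fluorescence Ex365/Em440; Hill-fit AC50.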

[20] = qHTS assay for small molecule activators of the nuclear factor-kappa B (NF-kB) signaling pathway (AID 651749; active means well fitted activation curve with a large enough effect in the signal ratio; the % refers to the signal ratio; further: potency means the concentration at half of the fitted maximal effect); details: NF-kB-bla ME-180 cells, beta-lactamase FRET ratio, 16 h; activation: hits give high values
Outline: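 Incubation lasted 16 hr at 37C in 5% CO2 after 23 nL compound addition to ME-180 NF-kB-bla cells. Activation appears as beta-lactamase-mediated FRET loss.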

[21] = molecular target: Tyrosine-protein kinase Yes (Homo sapiens) (UniProt P07947); experiment: qHTS for small molecule inhibitors of Yes1 kinase: Primary Screen (AID 686947); details: Yes1 kinase biochemical qHTS inhibition
Tyrosine-protein kinase Yes (Homo sapiens), sequence (P07947 whole entry, looked up): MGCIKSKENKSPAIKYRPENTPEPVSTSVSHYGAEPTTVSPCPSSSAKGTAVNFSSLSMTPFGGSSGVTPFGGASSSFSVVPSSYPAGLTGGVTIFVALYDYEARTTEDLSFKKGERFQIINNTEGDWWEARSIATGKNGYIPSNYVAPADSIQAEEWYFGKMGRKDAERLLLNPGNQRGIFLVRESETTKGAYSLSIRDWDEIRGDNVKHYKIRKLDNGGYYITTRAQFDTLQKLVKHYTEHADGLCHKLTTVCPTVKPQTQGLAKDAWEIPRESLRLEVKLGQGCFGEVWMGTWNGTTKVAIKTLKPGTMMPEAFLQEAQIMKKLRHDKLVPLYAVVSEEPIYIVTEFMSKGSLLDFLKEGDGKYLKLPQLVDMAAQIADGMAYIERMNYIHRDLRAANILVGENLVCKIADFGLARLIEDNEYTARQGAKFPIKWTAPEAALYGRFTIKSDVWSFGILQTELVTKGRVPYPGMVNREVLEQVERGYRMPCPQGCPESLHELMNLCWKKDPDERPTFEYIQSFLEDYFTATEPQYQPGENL
Outline: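 ADP-Glo luminescence readout; final 4 nM Yes1, 0.1 mM ATP, 0.3 mg/mL poly(E4Y), Tris pH 7.5, MgCl2, DTT, Brij-35. 20 min compound preincubation, 60 min reaction at RT. Normalized to DMSO wells with and without enzyme.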

## O=C1NC(=O)N(c2ccccc2)C(=O)/C1=C/c1ccc([N+](=O)[O-])s1
[1]
  Potency: 20 µM (active)
[2]
  Potency: 19 µM (active)
[3]
  Potency: 30.1 µM (active)

## Cc1ccnc(-n2c(C)cc(/C=C3\C(=O)NC(=S)N(C)C3=O)c2C)c1
[4]
  outcome: inactive

## O=C(O)CCn1cc(C=C2C(=O)NC(=S)NC2=O)c(-c2cccc(Br)c2)n1
[4]
  outcome: inactive
[5]
  outcome: inactive
[6]
  outcome: inactive
[7]
  outcome: inactive

## CNC[C@H](O)c1ccc(OC(=O)C(C)(C)C)c(OC(=O)C(C)(C)C)c1
[8]
  Potency: inactive

## COc1cc(-c2ccc(-[n+]3nc(-c4ccccc4)nn3-c3ccc([N+](=O)[O-])cc3)c(OC)c2)ccc1-[n+]1nc(-c2ccccc2)nn1-c1ccc([N+](=O)[O-])cc1
[9]
  Potency: 28.7 µM (active)
[10]
  Potency: 5.62 µM (active)

## CC(=O)[O][Sn]([c]1ccccc1)([c]1ccccc1)[c]1ccccc1
[11]
  Potency: 1.99 µM (active)
[12]
  Potency: 1.58 µM (active)
[13]
  Potency: 0.281 µM (active)
[14]
  Potency: 0.281 µM (active)

## C[C@@H]1C[C@H]2CC[C@H](O2)[C@H](C)C(=O)O[C@@H](C)C[C@@H]2CC[C@@H](O2)[C@@H](C)C(=O)O[C@H](C)C[C@H]2CC[C@H](O2)[C@H](C)C(=O)O[C@@H](C)C[C@@H]2CC[C@@H](O2)[C@@H](C)C(=O)O1
[12]
  Potency: 14.1 µM (active)
[13]
  Potency: 0.0889 µM (active)
[14]
  Potency: 0.0997 µM (active)
[15]
  outcome: inactive

## C[C@]12O[C@H](C[C@]1(O)CO)n1c3ccccc3c3c4c(c5c6ccccc6n2c5c31)CNC4=O
[10]
  Potency: 2.51 µM (active)

## C[C@@]12C=CC(=O)C=C1CC[C@@H]1C2=CC[C@]2(C)[C@@H]1CC[C@H]2C(=O)CN1CCN(c2cc(N3CCCC3)nc(N3CCCC3)n2)CC1
[16]
  Potency: inactive
[17]
  Potency: 3.16 µM (active)
[8]
  Potency: inactive
[18]
  outcome: inactive
[19]
  outcome: inactive

## O=C(O[C@@H]1Cc2c(O)cc(O)cc2O[C@@H]1c1cc(O)c(O)c(O)c1)c1cc(O)c(O)c(O)c1
[20]
  Potency: 12.6 µM (active)

## COc1cc(O)c2c(c1)/C=C/C[C@H](O)[C@H](O)C(=O)/C=C\C[C@H](C)OC2=O
[21]
  Potency: 2.44 µM (active)
